Experimental data published in PubChem BioAssay AID1445 (SRMLSC, 2008).
Out of some 220,000 compounds screened, about 910 (0.41%) were called active.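 Rule for the calls: active = primary inhibition above the hit cutoff, then over 50% inhibition at one or more dose response concentrations (cut at about 23% in these data, passing the limit was not always enough); inconclusive = conflicting primary data, or primary hits not chosen for dose response; inactive = low primary inhibition, or under 50% at every dose.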 The list comes from a sample in which actives are over-represented; it also holds similar structures and randomly drawn compounds. Entries with a potency or affinity are not part of this list.

target: Aminopeptidase N (Plasmodium falciparum (isolate 3D7)) (UniProt O96935); test: malaria alanyl aminopeptidase activity blockers – biochemical, fluorogenic H-Leu-NHMec substrate, 1536-well (AID 1445); details: recombinant M1AAP, H-Leu-NHMec fluorogenic kinetic assay; at 30 µM, hits give high values unless noted;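 note: plate controls were DMSO full reaction for no effect and no enzyme background for full effect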
Sequence (O96935 whole entry, looked up): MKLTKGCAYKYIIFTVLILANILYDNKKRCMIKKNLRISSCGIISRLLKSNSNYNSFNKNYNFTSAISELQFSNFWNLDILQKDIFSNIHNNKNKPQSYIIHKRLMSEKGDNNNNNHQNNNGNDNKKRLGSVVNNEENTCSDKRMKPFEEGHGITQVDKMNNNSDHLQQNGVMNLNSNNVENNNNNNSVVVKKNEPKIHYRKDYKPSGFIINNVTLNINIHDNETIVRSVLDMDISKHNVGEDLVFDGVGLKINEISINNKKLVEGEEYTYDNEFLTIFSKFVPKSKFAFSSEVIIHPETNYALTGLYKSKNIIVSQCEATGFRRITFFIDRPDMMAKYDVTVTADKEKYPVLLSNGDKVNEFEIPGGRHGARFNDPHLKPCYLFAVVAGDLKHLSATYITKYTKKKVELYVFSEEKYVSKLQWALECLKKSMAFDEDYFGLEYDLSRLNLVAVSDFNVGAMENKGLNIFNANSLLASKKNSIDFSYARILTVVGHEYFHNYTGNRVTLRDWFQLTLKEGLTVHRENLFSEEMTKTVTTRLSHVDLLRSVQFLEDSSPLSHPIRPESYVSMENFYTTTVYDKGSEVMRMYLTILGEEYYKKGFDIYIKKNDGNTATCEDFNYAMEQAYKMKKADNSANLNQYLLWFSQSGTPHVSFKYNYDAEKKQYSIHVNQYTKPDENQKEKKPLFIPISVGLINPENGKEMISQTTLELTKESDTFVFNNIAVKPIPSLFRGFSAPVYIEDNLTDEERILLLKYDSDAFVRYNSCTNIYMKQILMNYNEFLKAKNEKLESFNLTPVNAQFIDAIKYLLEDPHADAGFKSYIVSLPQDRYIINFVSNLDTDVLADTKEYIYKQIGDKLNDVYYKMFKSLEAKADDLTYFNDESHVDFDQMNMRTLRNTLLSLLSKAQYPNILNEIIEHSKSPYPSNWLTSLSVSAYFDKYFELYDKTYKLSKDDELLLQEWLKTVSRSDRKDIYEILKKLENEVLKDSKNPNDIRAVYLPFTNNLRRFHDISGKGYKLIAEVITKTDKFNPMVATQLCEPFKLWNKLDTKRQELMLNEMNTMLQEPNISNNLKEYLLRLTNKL

Row | Structure (SMILES) | inhibition
1 | COc1ccc(NC(=S)N2CCN(C(=O)C3CCCO3)CC2)c(OC)c1 (stereo not drawn) | 1.1% (inactive)
2 | COc1ccc(C(=O)N2CCC(n3c(C)nc4cc(F)ccc43)CC2)cc1 | -1.13% (inactive)
3 | CCc1cc2c(CN3CCN(CCO)CC3)cc(=O)oc2cc1O | 11.5% (inactive)
4 | Clc1ccc(-c2nc(-c3cc4cc(Cl)ccc4o3)cs2)cc1 | 2.11% (inactive)
5 | O=C(CC(C(=O)O)c1ccccc1)c1cccs1 (stereo not drawn) | 3.01% (inactive)
6 | COc1ccc(C(=O)Nc2cc(=O)n(C)c(=O)n2C)cc1 | 4.18% (inactive)
7 | Cc1ccc(Nc2nnc(SCC(=O)NC(Cc3c[nH]c4ccccc34)C(=O)O)s2)cc1 (stereo not drawn) | 22% (inactive)
8 | Cc1ccc(S(=O)(=O)NC(=O)c2ccc(Br)o2)cc1 | 0.41% (inactive)
9 | COc1ccc(C2CC(c3ccccc3)=NN2c2ccc(S(N)(=O)=O)cc2)cc1OC (stereo not drawn) | 19.9% (inactive)
10 | O=CN1CCN(C(=O)COc2ccc(Cl)cc2Br)CC1 | 1.29% (inactive)
11 | CCN(CC)CC(C)CNC(=O)CN1C(=O)CSc2ccc(S(=O)(=O)N3CCOCC3)cc21 (stereo not drawn) | 8.54% (inactive)
12 | CCOc1cc(NS(=O)(=O)c2ccc(OC)cc2)c(OCC)cc1NC(=O)c1ccco1 | 1.99% (inactive)
13 | CCCCc1cc(=O)oc2c(CN3CCCC3)c(O)c(Cl)cc12 | 13.1% (inactive)
14 | O=C1CC(N(Cc2ccc3c(c2)OCO3)C(=O)Nc2ccc(F)cc2)C(=O)N1c1ccccc1 (stereo not drawn) | 20.8% (inactive)
15 | Cc1cccc(CN2CCN(CCCc3ccccc3)CC2)c1 | -1.11% (inactive)
16 | O=[N+]([O-])c1ccc(S(=O)(=O)Nc2nc3ccccc3nc2Nc2ccccc2)cc1 | 2.42% (inactive)
17 | CCOC(=O)Cn1nc(C)c(NC(=O)COc2ccccc2[N+](=O)[O-])c1C | 0.47% (inactive)
18 | COC(=O)c1cccc(NC(=O)C2COc3ccccc3O2)c1C (stereo not drawn) | 3.13% (inactive)
19 | Cc1nnc(SCC(=O)NCCN2C(=O)CSC2=O)s1 | 2.17% (inactive)
20 | CC(C)Oc1ccc(NC(N)=O)cc1 | 4.7% (inactive)
21 | COC(=O)CN1C(c2ccc(Cl)cc2)=Nc2ccc(Cl)cc2C1c1ccccc1 (stereo not drawn) | 8.62% (inactive)
22 | CN1CCN(C(=O)c2cc(Cl)ccc2Cl)CC1 | 8.9% (inactive)
23 | CCS(=O)(=O)Nc1ccc(-c2nc3cccnc3s2)cc1 | 11.6% (inactive)
24 | CCCCCOc1ccccc1C(=O)NCCC(=O)O | 0.09% (inactive)

Row | Structure (SMILES) | inhibition
25 | O=C(NN1C(=O)c2ccccc2NC1c1ccccn1)c1ccc(Br)cc1 (stereo not drawn) | 8.07% (inactive)
26 | COC(=O)c1sccc1NC(=O)CSCCc1ccccn1 | 4.36% (inactive)
27 | O=C(O)c1cccc2[nH]c(C(F)(F)F)nc12 | 9.3% (inactive)
28 | O=C(Nc1cc(S(=O)(=O)Nc2ccc(Cl)cc2)ccc1O)c1ccc(S(=O)(=O)N2CCCCCC2)cc1 | 0.01% (inactive)
29 | Cn1nc(C(F)(F)F)c2cc(C(=O)Nc3ccc(F)c(Cl)c3)sc21 | 8.67% (inactive)
30 | COC(=O)c1cn(-c2ccccc2)c(=O)c2ccccc12 | 0.56% (inactive)
31 | Cc1ccc(CNC(=O)CCc2ccc(S(=O)(=O)NCC(C)C)cc2)cc1 | 8.45% (inactive)
32 | Cc1[nH]n(-c2ccccc2)c(=O)c1N=Nc1ccccc1 | 4.86% (inactive)
33 | COc1ccc([N+](=O)[O-])cc1N(CC(O)CN1CCCCC1)S(=O)(=O)c1ccc(C)cc1 (stereo not drawn) | 8.41% (inactive)
34 | Oc1ccc(C2C(c3ccccc3)=NN=C(c3ccc(Cl)cc3)N2O)c(O)c1 (stereo not drawn) | 12.1% (inactive)
35 | CN(C)C(=O)CN1C(=O)C2CCCCN2C(=O)c2ccccc21 (stereo not drawn) | 8.25% (inactive)
36 | CC(=O)NS(=O)(=O)c1ccc(N=c2ssc3c2-c2cc(C)ccc2NC3(C)C)cc1 | 9.04% (inactive)
37 | Cc1[nH]n(-c2cccc(Cl)c2)c(=O)c1-c1ccc(Cl)cc1 | 27.2% (active)
38 | O=C(Cc1nn[nH]n1)NCc1ccccc1Cl | 1.85% (inactive)
39 | Cc1ccccc1C(=O)NC1CCN(CC(=O)Nc2ccc3c(c2)OCCO3)CC1 | -1.09% (inactive)
40 | CN1CCN(c2ccc(NC(=O)c3ccccc3Br)cc2)CC1 | 3.56% (inactive)
41 | O=C(NCc1ccccc1Cl)c1ccc(CSc2nc3ccncc3[nH]2)cc1 | 1.57% (inactive)
42 | CC(C)(C)NC(=O)NC(=O)COC(=O)CCCc1c[nH]c2ccccc12 | 3.27% (inactive)
43 | CCn1c(CC(=O)Nc2cccc(Cl)c2Cl)nnc1SCCOc1ccc(OC)cc1 | 13.4% (inactive)
44 | CCc1nnc(SCC(=O)N2CCCc3ccccc32)nc1CC | 0.48% (inactive)
45 | COc1cc(/C=C/C(=O)OCC(=O)NCc2cccs2)ccc1OC(F)F | 4.72% (inactive)
46 | COc1ccc(-c2nc3n(n2)C(c2ccccc2Cl)C(C(N)=O)=C(C)N3)cc1 (stereo not drawn) | 9.41% (inactive)
47 | Cc1cc2c(C)c(C)c(=O)[nH]c2cc1N | 25.2% (active)
48 | Cc1nc2cc(F)ccc2n1C1CCN(C(=O)c2c(F)cccc2F)CC1 | 5.28% (inactive)

Row | Structure (SMILES) | inhibition
49 | Cc1cc(C(=O)OCn2nnc3ccccc3c2=O)c(C)n1-c1ccccc1 | 0.48% (inactive)
50 | O=C1C2=C(c3ccccc31)[N+](=O)[C@@H]1CCCC[C@@H]1N2[O-] | 8.78% (inactive)
51 | O=C(NNc1c(Cl)cc(Cl)cc1Cl)c1cccc([N+](=O)[O-])c1 | 0.41% (inactive)
52 | COC(=O)c1ccc(N(C(=O)CNC(=O)c2ccco2)C(C(=O)NC2CCCC2)c2ccco2)cc1 (stereo not drawn) | -1.68% (inactive)
53 | C=CCN1C(=O)N/C(=C/c2ccccc2OCC(=O)Nc2ccc(F)cc2)C1=O | 6.37% (inactive)
54 | O=C(CSc1nnc(-c2ccccn2)n1Cc1ccccc1)N1CCOCC1 | 2.23% (inactive)
55 | Cc1cc(C)cc(-n2cccc2/C=C2/C(=N)N3C(=NC2=O)SN=C3S(C)(=O)=O)c1 | 18.4% (inactive)
56 | CCc1ccc2[nH]c(=O)c(CN(Cc3ccccc3)Cc3nnnn3Cc3ccco3)cc2c1 | 13.2% (inactive)
57 | COc1c(O)cc2oc(-c3ccc(O)cc3)cc(=O)c2c1O | 17.2% (inactive)
58 | Cc1cnc(C)c(N2CCC(C(=O)NCc3cccs3)CC2)n1 | 3.94% (inactive)
59 | CCC(=O)N1CCN(C(C)=O)C1c1ccccc1 (stereo not drawn) | -1.61% (inactive)
60 | COc1ccc2nc(SCC(=O)N3CCCCC3)c(C#N)cc2c1 | 19.1% (inactive)
61 | CCN1C(=O)/C(=c2\sc3nc(=O)c(Cc4ccccc4)nn3c2=O)c2ccccc21 | 7.93% (inactive)
62 | CC12CNCC(C)(CN(C3(O)C(=O)Nc4ccc(Br)cc43)C1)C2=O (stereo not drawn) | -7.16% (inactive)
63 | COc1cc(S(=O)(=O)NCc2cccnc2)c(OC)cc1Br | -4.04% (inactive)
64 | O=C(C1CC1)N1CCN(S(=O)(=O)c2ccc3c(c2)OCCO3)CC1 | 2.72% (inactive)
65 | COc1cc(OC)c2c(C)cc(=O)oc2c1C(CCN1CCN(c2ccccc2)CC1)c1ccc2c(c1)OCO2 (stereo not drawn) | 1.4% (inactive)
66 | COc1ccc(S(=O)(=O)N2CCOCC2)cc1NC(=O)CO/N=C/c1ccccc1OC(F)F | 8.16% (inactive)
67 | CN1CCN(Cc2oc(CO)cc(=O)c2O)CC1 | -1.32% (inactive)
68 | COc1ccc(-n2ncc(N(C)n3cccc3)c(Cl)c2=O)cc1 | 4.45% (inactive)
69 | C=CCn1c(=N)c(C(=O)NCCCOC)cc2c(=O)n3cc(C)ccc3nc21 | 4.34% (inactive)
70 | CCOC(=O)N1CCC(NC(=O)c2ccc3c(c2)sc2nc(-c4ccccc4)cn23)CC1 | 31.7% (inactive)
71 | O=C(NC1CCCC1)C(c1ccccc1F)N(C(=O)c1ccco1)C1CCCC1 (stereo not drawn) | 25% (active)
72 | CC(=O)Nc1nc2n(n1)C(c1ccccc1)C=C(c1ccccc1)N2 (stereo not drawn) | 21.9% (inactive)

Row | Structure (SMILES) | inhibition
73 | CCn1c(NC(=O)c2ccccc2)c(-c2cccs2)c(=O)c2ccccc21 | 7.57% (inactive)
74 | O=C(CSc1nnc(CCCN2C(=O)c3cccc4cccc(c34)C2=O)n1-c1ccccc1)NCCCO | 13.2% (inactive)
75 | CN1C(=O)S/C(=C\c2ccccc2OCc2ccc(C(=O)O)cc2)C1=O | 18.7% (inactive)
76 | O=C(NCc1ccccc1)C12CC3CC(CC(C3)C1)C2 | -3.07% (inactive)
77 | Cc1ccc(NC(=O)C2=C(O)c3sccc3N(C)S2(=O)=O)cc1 | 8.43% (inactive)
78 | O=C1/C(=C/c2cccs2)SC(=S)N1c1ccccc1 | 5.36% (inactive)
79 | COc1ccc(C(=O)COc2ccc(F)cc2)c(O)c1C | 0.41% (inactive)
80 | O=C(CN1c2ccccc2Sc2ccccc21)NNC(=O)Nc1ccc(Cl)c(Cl)c1 | 0.08% (inactive)
81 | O=C(Cn1cc(C(F)(F)F)ccc1=O)N/N=C/c1ccccc1O | 1.53% (inactive)
82 | O=C(NNC(=O)C1CCN(S(=O)(=O)c2cccc(C(F)(F)F)c2)CC1)C1CC1 | -0.46% (inactive)
83 | NC(=O)N/N=C/c1ccc(-c2ccc([N+](=O)[O-])cc2)o1 | 2.91% (inactive)
84 | Cc1ccc2c(c1)-c1c(cnn1CC(=O)N(Cc1ccco1)C1CCCCC1)CO2 | 4.81% (inactive)
85 | Cc1nc2ccc(Cl)cc2nc1C | 5.55% (inactive)
86 | COc1cc(/C=N/NC(=O)c2cccnc2)ccc1OCC(=O)Nc1c(C)cc(C)cc1C | 5.36% (inactive)
87 | CN1C(=O)S/C(=C/c2ccccc2OCc2ccc(C(=O)O)cc2)C1=O | 6.59% (inactive)
88 | Cc1cc(NC(=O)CSc2nc(C(C)C)nc3c2c(=O)n(C)c(=O)n3C)no1 | 5.47% (inactive)
89 | O=C1NCCCC1C(=O)N/N=C/c1cccc(Cl)c1 (stereo not drawn) | -7.25% (inactive)
90 | COc1cc(/C=N/NC(=O)Cc2c[nH]c3ccccc23)cc(OC)c1OC | 8.03% (inactive)
91 | COc1ccc(/C=C/C(=O)NC(=S)Nc2ccc(N3CCN(C(C)=O)CC3)cc2)cc1 | 6.43% (inactive)
92 | COC(=O)N/N=C/c1cc(OC)c(O)c([N+](=O)[O-])c1 | 14.3% (inactive)
93 | O=C(CCC(=O)N(CC(=O)NC1CCCC1)Cc1ccc2c(c1)OCO2)Nc1ccccn1 | 26.2% (active)
